# Reference: the supplement of paper PMC9135407
# “And” between values parts separate entries of the source, which are not always exact repeats. Equal entries are not always repeated. Structures can show the parent of a compound that is named as a salt. In all, about 5,800 compounds went through this assay and about 620 (11%) showed activity. Many of the other results were omitted from the sample, so actives are more common in it than they were. Unmarked numbers belong to inactive results.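 The calls were made as follows: active = score above a cut-off or among the top three wells of a plate; in these data no inactive exceeds 0.85.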
# Tested on: primary human hepatic stellate cells (donor 1)
# Test: scaled lipid accumulation score (0 = DMSO-like, 1 = nortriptyline-like); higher = stronger HSC inactivation (lipid re-accumulation), active = hit call of the paper
# Conditions: 48 h
# [1] = library stock concentration: 1 mM
# [2] = library stock concentration: 80 uM
# [3] = library stock concentration: 400 uM
# [4] = library stock concentration: 2 mM
# [5] = library stock concentration: 10 mM
# [6] = library stock concentration: 3.33 mM
smiles,measurement,setting,value
O=C(OCc1ccccc1)[C@H](O)c1ccccc1 [(R)-benzyl Mandelate],scaled lipid accumulation score,[1],≤ 0
C=C(C)[C@@H](CC=C(C)C)C[C@@]12C[C@@H](CC=C(C)C)C(C)(C)[C@@](CC=C(C)C)(C(=O)C(C(=O)c3ccc(O)c(O)c3)=C1O)C2=O [Garcinol],scaled lipid accumulation score,[2],≤ 0
same,scaled lipid accumulation score,[3],≤ 0
same,scaled lipid accumulation score,[4],≤ 0
same,scaled lipid accumulation score,[5],≤ 0
C[C@@H](N)C1CCC(C(=O)Nc2ccncc2)CC1 (stereo not given in full),scaled lipid accumulation score,[6],≤ 0
O=C(O)CCCC[C@@H]1CCSS1 [Thioctic acid],scaled lipid accumulation score,[5],≤ -0.027
CC/C(=C\C(=N\O)C(N)=O)C(C)[N+](=O)[O-] (stereo not given),scaled lipid accumulation score,[1],≤ 0
CC(C)CCC[C@@H](C)CCC[C@@H](C)CCCC(C)CC(=O)O (stereo not given in full) [Phytanic Acid],scaled lipid accumulation score,[1],0.028
O=C(NCCS(=O)(=O)c1ccc(C(F)(F)F)cn1)c1ccc(Cl)cc1,scaled lipid accumulation score,[6],≤ -0.009
same,scaled lipid accumulation score,[5],≤ 0
Cc1nc(Nc2ncc(C(=O)Nc3c(C)cccc3Cl)s2)cc(N2CCN(CCO)CC2)n1 [listing 1 of 2 here],scaled lipid accumulation score,[3],0.775
same,scaled lipid accumulation score,[5],0.677
Cc1nc(Nc2ncc(C(=O)Nc3c(C)cccc3Cl)s2)cc(N2CCN(CCO)CC2)n1 [listing 2 of 2 here],scaled lipid accumulation score,[4],1.18 (active)
same,scaled lipid accumulation score,[5],1.48 (active)
C=CC(=O)Nc1cccc(Sc2nc(Nc3ccc(N4CCN(C)CC4)cc3)ncc2Cl)c1,scaled lipid accumulation score,[6],≤ 0
same,scaled lipid accumulation score,[5],0.466
Cc1nc(Nc2ncc(C(=O)Nc3c(C)cccc3Cl)s2)cc(N2CCN(CCO)CC2)n1 [Dasatinib],scaled lipid accumulation score,[2],≤ 0
same,scaled lipid accumulation score,[3],0.238
same,scaled lipid accumulation score,[4],0.602
same,scaled lipid accumulation score,[6],0.43
same,scaled lipid accumulation score,[5],0.646 and 0.707
O=S(=O)(c1ccccc1)N(CC(F)(F)F)c1ccc(C(O)(C(F)(F)F)C(F)(F)F)cc1,scaled lipid accumulation score,[1],0.1
same,scaled lipid accumulation score,[6],0.164
same,scaled lipid accumulation score,[5],0.741 and 0.112
CN1CCCC(CC2c3ccccc3Sc3ccccc32)C1.Cl.O (stereo not given) [Metixene hydrochloride],scaled lipid accumulation score,,1.12 (active)
N#Cc1ccc2c(c1)N(CCCN1CCC(O)CC1)c1ccccc1S2 [Periciazine],scaled lipid accumulation score,[5],0.107
CN1CCN(C2Cc3ccccc3Sc3ccc(Cl)cc32)CC1 (stereo not given),scaled lipid accumulation score,[5],0.378
"C[C@@H](O)CCC[C@@H](O)/C=C/[C@H]1C(O)CC(O)C1CCCCCCC(=O)O (stereo partly drawn) [15(R),19(R)-hydroxy Prostaglandin F1.alpha.]",scaled lipid accumulation score,[1],≤ 0
CCc1c2c(nc3ccc(O)cc13)-c1cc3c(c(=O)n1C2)COC(=O)[C@]3(O)CC,scaled lipid accumulation score,[6],≤ 0
same,scaled lipid accumulation score,[5],0.297 and ≤ -0.001
CCc1c2c(nc3ccc(OC(=O)N4CCC(N5CCCCC5)CC4)cc13)-c1cc3c(c(=O)n1C2)COC(=O)[C@]3(O)CC [Irinotecan hydrochloride],scaled lipid accumulation score,[5],0.299
CC[C@@]1(O)C(=O)OCc2c1cc1n(c2=O)Cc2cc3c(CN(C)C)c(O)ccc3nc2-1,scaled lipid accumulation score,[5],≤ 0
CC[C@@]1(O)C(=O)OCc2c1cc1n(c2=O)Cc2cc3c(CN(C)C)c(O)ccc3nc2-1 [Topotecan],scaled lipid accumulation score,library stock concentration: 4.7 mM,≤ 0
CC[C@@]1(O)C(=O)OCc2c1cc1n(c2=O)Cc2cc3c(CN(C)C)c(O)ccc3nc2-1 [Topotecan hydrochloride hydrate],scaled lipid accumulation score,[5],≤ -0.055
CCc1c2c(nc3ccc(OC(=O)N4CCC(N5CCCCC5)CC4)cc13)-c1cc3c(c(=O)n1C2)COC(=O)[C@]3(O)CC,scaled lipid accumulation score,[5],0.226
CCc1c2c(nc3ccc(OC(=O)N4CCC(N5CCCCC5)CC4)cc13)-c1cc3c(c(=O)n1C2)COC(=O)[C@]3(O)CC [IRINOTECAN HCl )trihydrate)],scaled lipid accumulation score,[5],1.1 (active)
CCc1c2c(nc3ccc(OC(=O)N4CCC(N5CCCCC5)CC4)cc13)-c1cc3c(c(=O)n1C2)COC(=O)[C@]3(O)CC [Irinotecan],scaled lipid accumulation score,[6],0.151
same,scaled lipid accumulation score,[5],0.025
CC[C@@]1(O)C(=O)OCc2c1cc1n(c2=O)Cc2cc3c(CN(C)C)c(O)ccc3nc2-1 [Topotecan HCl],scaled lipid accumulation score,[6],≤ 0
same,scaled lipid accumulation score,[5],≤ 0
CCc1c2c(nc3ccc(OC(=O)N4CCC(N5CCCCC5)CC4)cc13)-c1cc3c(c(=O)n1C2)COC(=O)[C@]3(O)CC [Irinotecan HCl Trihydrate],scaled lipid accumulation score,[6],≤ 0
same,scaled lipid accumulation score,[5],0.228
CC[C@@]1(O)C(=O)OCc2c1cc1n(c2=O)Cc2cc3c(CN(C)C)c(O)ccc3nc2-1 [Topotecan hydrochloride],scaled lipid accumulation score,library stock concentration: 4.4 mM,0.131
same,scaled lipid accumulation score,[5],0.196
N=C(N)N,scaled lipid accumulation score,[5],≤ 0
N=C(N)N [Guanidine HCl],scaled lipid accumulation score,[6],≤ 0
same,scaled lipid accumulation score,[5],≤ -0.001
CCCCC[C@H](O)/C=C/[C@H]1OC(O)C[C@H](O)[C@@H]1CCCCCCC(=O)O (stereo not given in full) [Thromboxane B1],scaled lipid accumulation score,[1],0.131
C#CCCCCCCCCCCCC(O)CC(O)CO (stereo not given) [Avocadyne],scaled lipid accumulation score,[5],0.005
COc1ccccc1N1CCN(CCCCNC(=O)c2ccc3ccccc3c2)CC1 [listing 1 of 2 here],scaled lipid accumulation score,[5],1.01 (active)
Cl.O=C(NCCCCN1CCN(c2cccc(Cl)c2Cl)CC1)c1ccc2c(c1)Cc1ccccc1-2,scaled lipid accumulation score,[5],0.884 (active)
COc1cccc(C(=O)NCCN2CCN(c3ccc(Cl)cc3)CC2)c1,scaled lipid accumulation score,[5],0.314
COc1ccccc1N1CCN(CCCNc2cc(=O)n(C)c(=O)n2C)CC1,scaled lipid accumulation score,[5],≤ 0
COc1ccccc1N1CCN(CCCNc2cc(=O)n(C)c(=O)n2C)CC1 [Urapidil],scaled lipid accumulation score,[5],≤ -0.027
COc1ccccc1N1CCN(CCCCNC(=O)c2ccc(-c3ccc(C(C)=O)cc3)cc2)CC1,scaled lipid accumulation score,[5],0.934 (active)
"Cc1cccc(C(=O)NCN2CCN(c3ccccc3C#N)CC2)c1 [PD 168,077 maleate]",scaled lipid accumulation score,[5],≤ 0
Cc1cccc(C(=O)NCN2CCN(c3ccccc3C#N)CC2)c1,scaled lipid accumulation score,[5],0.009
COc1ccc2cccc(N3CCN(CCNC(=O)c4ccc(F)cc4)CC3)c2c1,scaled lipid accumulation score,[5],0.585
COc1ccccc1N1CCN(CCCNc2cc(=O)n(C)c(=O)n2C)CC1 [Urapidil hydrochloride],scaled lipid accumulation score,,≤ 0
same,scaled lipid accumulation score,[5],≤ 0 and 0.02
"COc1ccccc1N1CCN(CCCNc2c(C)c(=O)n(C)c(=O)n2C)CC1 [Urapidil, 5-Methyl-]",scaled lipid accumulation score,[5],≤ 0
COc1ccccc1N1CCN(CCCNc2cc(=O)n(C)c(=O)n2C)CC1 [Urapidil HCl],scaled lipid accumulation score,[6],≤ 0
same,scaled lipid accumulation score,[5],≤ 0
COc1ccccc1N1CCN(CCCCNC(=O)c2ccc3ccccc3c2)CC1 [listing 2 of 2 here],scaled lipid accumulation score,,0.307
